Among all 48,000 compounds or so, about 13,000 (27%) showed an effect of 50% or more. This is one part of the list.
The compounds below were run on Wolbachia pipientis (assay: Anti-Wolbachia Cell-Based Screen). Conditions: 5 µM.
Assay type: functional
Parameters: scale not given: in the data most compounds retested in dose-response had high values

Structure (SMILES) | Percent Effect [%]
COC1CCCN(C(=O)Nc2nc(C)n(C)n2)C1 (configuration not stated) | -6.454
Cc1nc(C2CCN(C(=O)c3cnc(N(C)C)nc3)CC2)c2sccn12 | 121.8
Cc1nn(C)c2c(NCCCn3cccn3)ncnc12 | 1.711
Cc1cccc(N2CCN(CC(=O)N3CCCC(N(C)C)CC3)CC2)c1 (configuration not stated) | -50.72
OC1(c2cn(C3CCN(C4CCSC4)CC3)nn2)CCCC1 (configuration not stated) | -22.68
Cc1nc(C2CCCN2Cc2ncc(C(C)C)o2)no1 (configuration not stated) | 8.273
Cc1oncc1C(=O)N1CC[C@H]2[C@@H]1CCC(=O)N2CC1CC1 | 108
CCOC(=O)N1CCC(N2Cc3ncccc3C2=O)CC1 | -7.226
Cc1nc(N2CCN(C(=O)c3ccccc3)CC2)cc(-n2ccnc2)n1 | -0.4006
O=C(C1CCS(=O)(=O)CC1)N1CCC(Cc2ccc(F)cc2)CC1 | -5.215
Cc1nn(C)c2c(=O)n(CC(=O)NC3CCCCC3)ccc12 | 138.3
O=c1[nH]cnc2c1CCN(S(=O)(=O)c1ccc(OC(F)(F)F)cc1)C2 | 93.77
NC(=O)CSc1ccccc1NC(=O)C1CCCCC1 | 84.77
COc1nc(C)cc(C)c1CNC(=O)N(C)Cc1cnn(C)c1 | -3.346
CC(C)n1cnc2c1C(C(=O)N1CCCC1)N(S(C)(=O)=O)CC2 (configuration not stated) | -12.38
CNS(=O)(=O)c1cccc(S(=O)(=O)Nc2ncc(C)s2)c1 | 2.588
Cc1ccc(CN2CC(C(=O)NCC3CC3)C3(CCOCC3)C2)s1.O=C(O)C(F)(F)F (configuration not stated) | 9.43
CN(C)S(=O)(=O)NCc1cccnc1Oc1ccc(F)cc1F | 1.253
COc1c(C)cnc(CN(C)C(=O)c2ccccn2)c1C | 13.08
Cc1ccc(C(=O)NCc2ccccc2S(=O)(=O)N(C)CCO)cc1F | -6.958
COc1ccc(NC(C)C(=O)NCCc2cccs2)cc1F (configuration not stated) | -5.142
Cc1cccc(CN2C[C@@H]3CN(C(=O)c4ccsc4)C[C@@H]3C2=O)c1 | 0.6245
Cc1nn(C)c(C)c1NC(=O)CNC(c1ccc(F)cc1)C1CCC1 (configuration not stated) | 19.96
CCN(CC)C1CCN(C(=O)c2cc3cc(C)cc(C)c3nc2C)CC1.Cl | 152.2
O=C(NCCn1ccnc1)c1cc(F)cc(Br)c1 | 6.627
CN1CCN(CC2(O)CCCN(C(=O)Cc3cccc(O)c3)CC2)CC1 (configuration not stated) | 188.6

Structure (SMILES) | Percent Effect [%]
COCCOCCC(=O)N1CCC(c2ccccc2C)C1 (configuration not stated) | -9.058
CC(C)(CNc1cn[nH]c(=O)c1Cl)c1ccc2c(c1)OCCO2 | 14.36
COCC(=O)NCc1cc(=O)n2c(n1)CN(C)CCC2.O=C(O)C(F)(F)F | 104.3
CC(=O)c1cc(CC(=O)NCc2ccc(F)cc2)cs1 | -15.8
CSCc1noc(CNC(=O)c2cc(C)c(C)[nH]c2=O)n1 | -3.67
CC(C)(NS(C)(=O)=O)C(=O)NCc1cccc(Br)c1 | -10.37
O=C(O)C(F)(F)F.O=C(c1ccco1)N1CCC2(CCCN(c3ncccn3)C2)C1 (configuration not stated) | 85.77
O=C1N(Cc2cccc(F)c2F)CCCC1(O)CNCc1ccccn1 (configuration not stated) | -29.29
Cn1cc(CN2CCCn3cnc(COCc4ccco4)c3C2)cn1 | -8.432
Cc1cc(C)c2c(c1)C(NCc1nnc3n1CCC3)CCCO2 (configuration not stated) | -14.27
O=c1cc(Cn2cncn2)nc2n1CCCN(CC1CCOCC1)C2 | -15.84
CC(=O)N1CCC(Cc2cccc(-c3ccnn3C)n2)CC1 | 116.5
Cc1ccc([C@@H]2CN(S(=O)(=O)Cc3ccccc3)C[C@H]2N(C)C)cc1 | 2.624
CN(C)C(=O)Cn1c2c(ccc1=O)CCN(Cc1cnn(C)c1)CC2.O=C(O)C(F)(F)F | 120.2
Cc1nc(CNCC2COCc3c(-c4ccoc4)nnn3C2)cs1 (configuration not stated) | -8.682
O=C(NC[C@H]1CCCC[C@H]1O)c1ccc2nc(-c3ccco3)[nH]c2c1 | 114.7
CSCc1noc(C2CCC(=O)N(CCc3ccccc3)C2)n1 (configuration not stated) | -4.988
CCN(C)c1ncnc2c1CCN(C(=O)COC)CC2.O=C(O)C(F)(F)F | -4.529
Cc1ccc(-c2ncc(C(=O)N3CCC[C@H](N)C3)c(O)n2)cc1 | 4.793
CS(=O)(=O)N1Cc2ccnn2CC(C(=O)NCc2cccnc2)C1.O=C(O)C(F)(F)F.O=C(O)C(F)(F)F (configuration not stated) | 101.4
COCCN1CCC(CN(CC2CCCO2)C(=O)COC)CC1 (configuration not stated) | -4.712
CC(C)(C)c1noc(CN2CCN(C(=O)c3cccs3)CC2)n1 | -8.519
CCCc1cc(=O)[nH]c2nnc(SCC(=O)NC(C)(C)C)n12 | 7.571
CCOC(=O)CC1CCCCN1C(=O)c1cc(C)oc1C (configuration not stated) | 1.644
CN1CCN([C@@H]2CCN(C3CCOCC3)[C@H]2Cc2cnn(C)c2)CC1.O=C(O)C(F)(F)F.O=C(O)C(F)(F)F.O=C(O)C(F)(F)F | -4.702
Cc1ccc(S(C)(=O)=O)cc1C(=O)N(C)Cc1ccco1 | 9.899

Structure (SMILES) | Percent Effect [%]
Cc1ncc(CNCC(C)O)c2cc(C(=O)c3ccc(Br)cc3)oc12.Cl (configuration not stated) | 102.9
COCCN(CCOC)C(=O)c1sc(C)nc1C | -9.667
CC(C)NC(=O)C1CCC2(CCN(Cc3cnn(C)c3)CC2)CO1.O=C(O)C(F)(F)F (configuration not stated) | -4.372
Cc1ccc(NC(=O)NCC(c2cnn(C)c2)N(C)C)c(C)c1 (configuration not stated) | -2.112
N#CCC(=O)NCc1nnc2n1CCN(Cc1cccs1)C2 | 6.584
COC(=O)CNCC1(O)CCCN(Cc2cccc(F)c2F)C1=O (configuration not stated) | 2.816
CCn1nc(C(C)C)cc1C(=O)NCC1CCCN(c2ccccn2)C1 (configuration not stated) | 125
Cc1ccccc1CN(C)C(=O)Cn1nc(-c2ccc(F)cc2)oc1=O | -30.13
O=c1cc(CN(CCO)C2CC2)nc2ccc(Br)cn12 | 3.193
Cc1cnn(CC2CCCN2CC(=O)N(C)Cc2ccsc2)c1 (configuration not stated) | -8.163
COc1cc(C)nc(N2CCN(C(=O)COCC(F)(F)F)CC2)n1 | -18.67
CN(C)S(=O)(=O)N1C[C@H]2CCC[C@@]2(COCc2cccnc2)C1.O=C(O)C(F)(F)F | 15.15
CCNC(=O)[C@@H]1C[C@@H](N)CN1Cc1ccc2cccc(Cl)c2n1 | -2.31
Cc1noc(C)c1CN1C[C@H](C)[C@]2(CCN(Cc3cccnc3)C2=O)C1.O=C(O)C(F)(F)F.O=C(O)C(F)(F)F | 119.9
COc1ccc(CNc2n[nH]c(C)n2)cc1 | 96.08
COc1cc(NC2CCCNC2)cc(OC)c1 (configuration not stated) | -9.333
O=C(Cc1csc(-c2ccc(Cl)cc2)n1)NC(C(=O)O)c1ccccc1 (configuration not stated) | 14.14
CCN(Cc1cccc(Cl)c1)Cc1ncc(C(C)(C)C)o1 | -36.69
CC(C)n1ccnc1C1CCN(C(=O)C2COc3ccccc3O2)CC1 (configuration not stated) | -5.747
COc1ccc(F)cc1CN1CCCC1Cn1nc(C)nc1C (configuration not stated) | 149.5
Cn1cc(-c2nnc3sc(C4CC4)nn23)cn1 | 89.59
Cc1ccc(CN2CCc3ncnc(-c4ccc(F)cc4)c3CC2)o1.O=C(O)C(F)(F)F | -0.3748
COCCN1CCn2c(CN(C)C(C)C)cnc2C1.O=C(O)C(F)(F)F.O=C(O)C(F)(F)F | 115.3
Cc1nc(C)c(C(=O)NCCNC(=O)Cc2ccccc2)s1 | 4.586
c1coc(-c2noc(CN3CCCC(Cn4cncn4)C3)n2)c1 (configuration not stated) | -0.1927
CCOCc1nc2c(c(NCc3cc(C)on3)n1)CCN(C(C)=O)CC2 | -0.7778

Structure (SMILES) | Percent Effect [%]
Cn1ncc2c(NCCCOc3cccnc3)nc(C3CCCC3)nc21 | 15.74
CCn1ncc2c1C(COC)CN(Cc1cnn(C)c1)C2 (configuration not stated) | 98.55
COCc1nnc(-c2cccc(C(=O)OC(C)C)c2)o1 | -21.92
COc1cc(CN2CCCC(Nc3cccc(F)c3)C2)cc(Cl)c1O (configuration not stated) | 5.248
CC(C)(C)c1cc(NC(=O)CN(Cc2ccco2)Cc2cccs2)on1 | 15.1
CC(C)c1nc(C2CCCN2Cc2ccno2)no1 (configuration not stated) | -3.719
CCc1cc(CNC(=O)N(C2CC2)C(C)c2ccco2)on1 (configuration not stated) | -6.882
CCOc1ncccc1C(=O)Nc1c(C)cnn1CC1CC1 | 12.64
CCC(CNC(=O)Cn1ccnc1)Oc1cccc(F)c1 (configuration not stated) | 0.7752
CCn1nccc1CNC(=O)C(C)n1cc2c(n1)c(C)nn2C (configuration not stated) | 13.18
COc1cccc(OCc2nnc3n2N=C(C(C)(C)C)CS3)c1 | -3.476
O=C(NCCNC(=O)C1CC1)c1cnc(-c2ccccc2)nc1 | 15.61
Cc1ccc(N2CCC3(CCN(Cc4nccs4)CC3)CC2)nn1 | 5.38
Nc1nc2c(c(N3CCCC(c4nnc5ccccn45)C3)n1)CCNC2 (configuration not stated) | -10.49
CCNC(=O)[C@@H]1C[C@H](N)CN1Cc1ccc(Sc2ccc(C)cc2)o1 | 11.39
CCOCC1CN(S(=O)(=O)c2ccccc2)Cc2nccn2C1 (configuration not stated) | 89.2
O=C(NCC(O)(c1cccs1)C1CC1)NC1CCCCC1 (configuration not stated) | 9.559
Cc1nn(-c2cc(Cl)cc(Cl)c2)c(C)c1CCC(=O)O | 123.3
CC(C)N(C)Cc1cc(=O)n2c(n1)CN(C(=O)c1ccc[nH]1)CCC2 | 99.67
COc1ncnc2c1CCN(Cc1cccc(C)n1)CC2 | 95.16
Cc1nc(C2CCCN2CC(=O)Nc2c(C)nn(C)c2C)no1 (configuration not stated) | -17.15
CCc1ocnc1C(=O)N1CCOCC1CC(=O)c1ccccc1 (configuration not stated) | -28.11
CCN1CCCC12CCN(C(=O)c1ccsc1)CC2.O=C(O)C(F)(F)F | -19.39
CC(C1CCN(Cc2cnc(-c3cccs3)nc2)CC1)N(C)C (configuration not stated) | 1.758
